Screening results (PubChem)
Pf growth 96h: Primary qHTS for delayed death inhibitors of the malarial parasite plastid, 96 hour incubation. P. falciparum luciferase reporter growth, 96 h. Potency, µM (highest dose often 28.7 µM), actives largely listed as inhibitors. 320,000 tested, 6.9% active. AID 504834, 2011
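P. falciparum expressing integrated firefly luciferase grown in erythrocytes (2% hematocrit, 0.05% parasitemia final) with compounds for 96 hours at 37 C, 5% CO2. Growth inhibition read as loss of luminescence after adding luciferase detection reagent.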
AmpC inh detg: qHTS Inhibitors of AmpC Beta-Lactamase (assay with detergent); P00811; AmpC hydrolysis of nitrocefin, absorbance 480 nm, 0.01% Triton; Potency, µM (doses to about 114 µM), most hits filed as inhibitors; 370,000 tested, 0.041% active; AID 485294, 2010; further: nearly all actives have a fitted effect of over 25% in size
Target sequence (P00811 whole entry, looked up): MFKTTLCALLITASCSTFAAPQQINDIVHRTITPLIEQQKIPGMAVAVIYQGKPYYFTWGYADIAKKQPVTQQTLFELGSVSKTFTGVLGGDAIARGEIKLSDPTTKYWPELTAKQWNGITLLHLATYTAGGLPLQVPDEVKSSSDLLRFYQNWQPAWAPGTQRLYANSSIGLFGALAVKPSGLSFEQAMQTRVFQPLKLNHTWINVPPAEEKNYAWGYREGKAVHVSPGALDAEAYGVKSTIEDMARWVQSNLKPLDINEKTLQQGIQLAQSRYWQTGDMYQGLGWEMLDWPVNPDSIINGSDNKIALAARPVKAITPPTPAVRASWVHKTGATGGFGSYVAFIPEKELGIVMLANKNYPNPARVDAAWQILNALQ
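AmpC (5.3 nM in the dispensed reagent) in 20 mM phosphate pH 7.0 with 0.01% (detergent screen) or 0.0001% Triton X-100 was preincubated with compounds for 15 min at room temperature. Nitrocefin was then added from an 800 uM solution, and hydrolysis was followed at 480 nm.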
AmpC no deterg: qHTS Inhibitors of AmpC Beta-Lactamase (assay without detergent). P00811. AmpC nitrocefin hydrolysis, absorbance 480 nm, 0.0001% Triton. Potency, µM (titrated, usually from 57.1 µM), hits mostly inhibitors. 330,000 tested, 0.52% active. AID 485341, 2010; further: nearly all actives have a fitted effect of over 20% in size
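20 mM phosphate pH 7.0 + 0.01% (detergent screen) or 0.0001% Triton X-100; 5.3 nM AmpC reagent; cpd preinc 15 min RT; nitrocefin (800 uM stock) to start; A480 q20 s × 4 min; Activity was normalised to no-enzyme and no-compound control wells.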
Pf growth 48h: Primary qHTS for delayed death inhibitors of the malarial parasite plastid, 48 hour incubation | 310,000 tested, 5.9% active | AID 504832, 2011 | P. falciparum luciferase growth in erythrocytes, 48 h | Potency, µM (titrated, usually from 28.7 µM), most hits filed as inhibitors
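Here the parasites carry a stable luciferase gene and grow inside erythrocytes in Albumax-based RPMI medium with compound for one erythrocytic cycle. Activity is scored as loss of luminescent signal.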
HCV inhibitor: qHTS Assay for Inhibitors of Hepatitis C Virus (HCV); Huh7.5.1 HCVcc-Cre infection, luciferase reporter, 44 h; Potency, µM (highest dose often 41.8 µM), most hits filed as inhibitors; 340,000 tested, 3.4% active; AID 651820, 2012
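Reporter virus HCVcc-Cre (~0.5 moi) infects cells exposed to compound; seeding density 1,000 cells/well with 4 h settling beforehand. Luminescence, 15 sec read, taken 44 h post-infection following a 15 min RT substrate incubation.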
AMA1 RON2 block: qHTS for Inhibitors of AMA1-RON; Towards Development of Antimalarial Drug Lead: Primary Screen. 360,000 tested, 0.2% active. AID 720542, 2013. AlphaScreen AMA1-biotinylated RON2 peptide binding. Potency, µM (top dose mostly 58.2 µM), actives largely listed as inhibitors; further: nearly all actives have a fitted effect of over 45% in size
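AMA1 (3D7) with his tag at 25 nM final met compounds first, then biotinylated RON2 peptide at 25 nM; detection used donor plus acceptor beads, 10 µg/mL apiece, read by AlphaScreen after 30 min at room temperature.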
Of the large screens only hits and unclear results are named; the others gave an inactive call. Rows were chosen to be rich in hits. Some 11% of all compounds tested hit in one or more screens of this group. The call rests on the fitted dose curve; in most records, active means well fitted curve in the direction sought with a large enough effect; inconclusive means small, poorly fitted or top-dose-only effect, or another doubt; inactive means no such curve, though single readings can be large; an effect the other way counts as inactive or inconclusive.

Cc1ccc(-c2cc(C(=O)NCc3ccccc3)c3c(-c4ccc(C)cc4)[nH]nc3n2)cc1	none (no result: Pf growth 96h, AmpC no deterg, Pf growth 48h, HCV inhibitor, AMA1 RON2 block)
COc1ccc(CCNC(=O)CS(=O)(=O)Cc2nc(-c3cccc(Cl)c3)oc2C)cc1OC	none (no result: Pf growth 96h, AmpC no deterg, Pf growth 48h, HCV inhibitor, AMA1 RON2 block)
CC(C)c1nnc(N2C(=O)c3oc4ccccc4c(=O)c3C2c2cccc(O)c2)s1 (centres undefined)	none (no result: Pf growth 96h, AmpC no deterg, Pf growth 48h, HCV inhibitor, AMA1 RON2 block)
Cc1ccc(-c2ccc(=O)n(CC(=O)NCCc3ccc(Cl)cc3)n2)cc1	none (no result: Pf growth 96h, AmpC no deterg, Pf growth 48h, HCV inhibitor, AMA1 RON2 block)
CCOC(=O)N1CCN(c2ncnc3scc(-c4ccccc4)c23)CC1	Pf growth 96h inconclusive, Pf growth 48h inconclusive, HCV inhibitor 8.9µM
C/C(=N\Nc1nc(-c2ccc(C)cc2)nc2ccccc12)c1ccc([N+](=O)[O-])cc1	Pf growth 96h 2.1µM (no result: HCV inhibitor, AMA1 RON2 block)
CCn1c2ccccc2c2cc(NC(=O)COc3ccccc3)ccc21	Pf growth 96h inconclusive, AmpC no deterg 25µM, HCV inhibitor inconclusive
O=C(Oc1ccccc1)c1cccc2cccnc12	HCV inhibitor inconclusive (no result: Pf growth 96h)
COc1cc(OC)c(NC(=O)c2cc(C)nc3c2c(C)nn3-c2ccc(C)cc2)cc1Cl	none (no result: Pf growth 96h, AmpC no deterg, Pf growth 48h, HCV inhibitor, AMA1 RON2 block)
COc1ccc(OC)c(-c2cc(C(=O)Nc3c(C)nn(Cc4ccc(Cl)cc4)c3C)no2)c1	AmpC inh detg inconclusive, Pf growth 48h inconclusive, HCV inhibitor 14µM
Cc1ccc2c(c1)N(C(=O)N1CCC(C(=O)NC3CCCCCC3)CC1)CC(C)O2 (centres undefined)	none (no result: Pf growth 96h, AmpC no deterg, Pf growth 48h, HCV inhibitor, AMA1 RON2 block)
CN(Cc1ccccc1)C(=O)C1CCN(S(=O)(=O)c2cccc3nonc23)CC1	Pf growth 96h 13.1µM
O=C(O)c1ccc(Nc2nc(-c3ccc([N+](=O)[O-])cc3)nc3ccccc23)cc1	Pf growth 48h inconclusive
CCCN(CCC)CCCNC(=S)Nc1ccc2nc(N3CCN(CC)CC3)cc(C)c2c1	Pf growth 48h 4.1µM, HCV inhibitor inconclusive
COc1ccc(-c2oc3ncnc(NCCN4CCOCC4)c3c2-c2ccc(OC)cc2)cc1	Pf growth 96h inconclusive, HCV inhibitor inconclusive (no result: Pf growth 48h)
CCc1c(C)nc(SCC(=O)Nc2nc(-c3ccc(OC)cc3)cs2)[nH]c1=O	Pf growth 96h inconclusive, AmpC no deterg 14µM
CSc1ccc(OCC(=O)Nc2ccc(N3CCOCC3)c(Cl)c2)cc1	Pf growth 96h inconclusive, HCV inhibitor 10µM
COc1cc(C(=O)/C=C/c2cccnc2)ccc1O	none
CCN(CC)S(=O)(=O)c1ccc(N2CCCCC2)c(NC(=O)/C(C#N)=C/c2ccc(OC)cc2)c1	Pf growth 96h 12µM, AmpC no deterg 4µM, Pf growth 48h inconclusive, HCV inhibitor inconclusive
O=C(CN1CCOCC1)Nc1cccc(C(F)(F)F)c1	none (no result: Pf growth 96h, AmpC inh detg, AmpC no deterg, Pf growth 48h)
COc1cc(C2C(C(=O)Nc3ccccc3)=C(C)Nc3nnnn32)cc(OC)c1OC (centres undefined)	none (no result: Pf growth 96h, AmpC no deterg, Pf growth 48h, HCV inhibitor, AMA1 RON2 block)
CC(C)(C)c1ccc(C(=O)Nc2ccc(CN3CCS(=O)(=O)CC3)cc2)cc1	Pf growth 96h inconclusive, HCV inhibitor 5.6µM
COc1cc2c(cc1OC)-c1c(OC)c(OC)cc3c1[C@H](C2)[N+](C)(C)CC3	Pf growth 96h 0.37µM, AmpC inh detg inconclusive, Pf growth 48h inconclusive, HCV inhibitor inconclusive
COCCOC1CCN(Cc2cn(Cc3ccccc3)nc2-c2cc3ccccc3o2)CC1	Pf growth 48h inconclusive
CCN1CCN(c2cc(C)c3cc(NC(=S)N4CCCC4)ccc3n2)CC1	none
Cc1onc(-c2ccccc2)c1C(=O)N1CCN(C/C=C/c2ccccc2)CC1	Pf growth 96h 2.08µM, AmpC inh detg inconclusive (no result: Pf growth 48h)
CN1CCN(c2ccccc2NC(=O)C(Cc2ccccc2)n2cccc2)CC1 (centres undefined)	Pf growth 96h inconclusive, Pf growth 48h 10µM
Cc1cnc2c(c1SCC(=O)NCc1ccc(F)cc1)c(=O)n(C)c(=O)n2C	none (no result: Pf growth 96h, AmpC no deterg, Pf growth 48h, HCV inhibitor, AMA1 RON2 block)
COc1ccc(CCn2c(=N)c(C(=O)NCc3ccco3)cc3c(=O)n4ccccc4nc32)cc1	Pf growth 96h inconclusive, Pf growth 48h 2.94µM (no result: HCV inhibitor)
Cc1cccc(C(=O)n2cnnc2N)c1	Pf growth 48h 10µM
CCCc1cc(=O)[nH]c(SCC(=O)Nc2nc(-c3ccccc3)cs2)n1	AmpC no deterg 13µM
